# From PubChem BioAssay
# Rows were chosen to be rich in hits. Some 4.2% of all compounds tested hit in one or more screens of this group.
# NALP3 yeast inh – NALP3 inflammasome inhibitors in reconstituted yeast, primary screen, luminescence, uHTS | 330,000 tested, 0.39% active | AID 2825, 2010 | Yeast reconstituted NLRP3/ASC/caspase-1, beta-gal luminescence, 24 h | inhibition, % at 10 µM;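 active = inhibition of 50% or more; inactive = inhibition below 50%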;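 note: plate controls were induced DMSO wells for no effect and uninduced yeast grown without galactose for full effect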
# NALP1 inh – NALP1 inflammasome inhibitors in reconstituted yeast, colorimetric, S. cerevisiae, triplicate retest | S. cerevisiae NALP1/ASC/caspase-1 growth, X-gal OD620, 72 h | inhibition, % at 10 µM | 280,000 tested, 0.61% active | AID 2071, 2009; in the data active = inhibition mostly above about 24%, no sharp cut-off; inactive = mostly below about 32%
# tim10-1 inh – growth inhibitors of tim10-1 mutant yeast, primary screen, luminescence, uHTS; inhibition, % at 20 µM; AID 463190, 2010; 330,000 tested, 2.2% active; S. cerevisiae tim10-1 ts strain growth, BacTiter-Glo, 24 h;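 active = inhibition of at least 40%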;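 note: mutant grown at 25 °C; 0% = DMSO wells with yeast and 100% = wells holding no yeast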
# TIM10 inh – growth inhibitors of isogenic TIM10 control yeast, primary screen, counter-screen for tim10-1 yeast inhibitor project, luminescence, uHTS; 330,000 tested, 1.4% active; inhibition, % at 10 µM; S. cerevisiae TIM10 strain growth, BacTiter-Glo luminescence, 24 h; AID 463195, 2010;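 active = inhibition of 40% or more at the single tested concentration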;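 note: wild-type TIM10 isogenic control strain grown at permissive 25 °C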
# tim23-1 inh – growth inhibitors of tim23-1 mutant yeast, primary screen, luminescence, uHTS; inhibition, % at 20 µM; S. cerevisiae tim23-1 growth, BacTiter-Glo luminescence, 24 h; AID 463212, 2010; 330,000 tested, 1.3% active;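 active = growth inhibition of the mutant yeast at or above 50%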;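 note: temperature-sensitive mutant grown at 25 °C; plate controls were DMSO-treated mutant yeast for no effect and medium wells lacking yeast for full effect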
# PfHsp90 yeast 2 – growth inhibition of PfHsp90-expressing yeast, primary screen, antimalarial PfHsp90 inhibitor project, S. cerevisiae, BacTiter-Glo luminescence, single point, set 2; BacTiter-Glo ATP, 48 h; yeast lacking PDR1 and PDR3 efflux regulators; inhibition, % at 9.4 µM; 310,000 tested, 0.32% active;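 active = every replicate shows inhibition above about 80%, whatever the replicate mean, limit read from the data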;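 note: 0% = DMSO neutral controls and 100% = 20 µM radicicol positive controls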
# * = called active by the depositor; . = not tested or not shown.
SMILES,NALP3 yeast inh,NALP1 inh,tim10-1 inh,TIM10 inh,tim23-1 inh,PfHsp90 yeast 2
CC1CCCC(NC(=O)NC(=O)CCl)C1C (stereo not given),-23,28,32,37,47,-18
O=C(O)CN1C(=O)c2cccc3c(Br)ccc1c23,7,-7,-13,-3,-12,0
COc1ccc(-c2nc(CS(=O)CC(=O)NC3CCCc4ccccc43)c(C)o2)cc1OC (stereo not given),10,-17,15,15,16,3
CCCCn1nc(C(=O)N(CC(C)C)c2c(N)n(CCCC)c(=O)[nH]c2=O)c2ccccc2c1=O,26,.,-10,1,1,.
CCC(=O)OC1(C)C(=O)C2=COC(c3ccc(OC)cc3)=CC2=C(Br)C1=O (stereo not given),0,-2,-10,-6,13,113*
COc1ccccc1N1CCN(CCCCCCOc2ccc(F)cc2)CC1,26,46*,-17,4,-13,-11
O=C(O)c1c(NC(=O)N2CCOCC2)sc2c1CCCC2,-12,13,-1,0,3,-22
CNc1nc(Cl)nc(NC(C)(C)C)n1,-6,5,-1,1,-5,-25
O=C(/C=C/c1cccc([N+](=O)[O-])c1)Nc1ccccn1,25,23*,-14,-5,-11,9
Cn1cc([N+](=O)[O-])c(C(=O)Nc2cc(Oc3ccccc3)cc([N+](=O)[O-])c2)n1,.,17,.,.,.,1
C/C(=N\Nc1ncnc2sc(C)c(C)c12)c1ccccn1,23,-4,-1,14,27,104*
Cc1cc(Nc2ccc(Cl)cc2)nc(NCc2ccccc2)n1,26,76*,24,15,48,15
CN(C)c1ccc(N=C/C=C2/N(C)c3ccccc3C2(C)C)cc1,.,54*,.,.,.,14
O=C(O/N=C1/CCSc2ccccc21)c1ccc(F)cc1,-38,2,23,26,25,11
CCCCCC(=O)N(O)C1CC(=O)N(c2ccccc2)C1=O (stereo not given),-4,4,26,18,19,105*
NS(=O)(=O)c1c(Sc2ccccc2C(=O)O)ccc2ccccc12,32,12,-34,-28,11,5
CCC(C)(C)c1ccc(OCCCC[n+]2cccc(C)c2)c(C(C)(C)CC)c1,.,33*,.,.,.,-34
Cc1cccc2sc(N(CCN(C)C)C(=O)/C=C/c3cccs3)nc12,39,54*,13,29,10,12
Cc1ccc(S(=O)(=O)N(C)CC(=O)N2CCCCCCC2)cc1,30,.,13,0,21,.
COC(=O)CCC(=O)OC1(C)C(=O)C2=CN(Cc3ccc(OC)cc3)C(c3ccc(OC)cc3)=CC2=C(Br)C1=O (stereo not given),13,.,-5,-2,8,-1
COc1ccc(N(CC(=O)NCc2ccccc2)C(=O)Cn2nnc(-c3ccccc3F)n2)cc1OC,31,-6,1,0,9,-7
COc1ccccc1CN1C[C@@H]2C[C@@H](C3=Cc4cc(Cl)ccc4OC3)N3CCC[C@@]23C1=O,23,26*,40,24,44,-3
O=C(NCCN1CCOCC1)/C(=C\c1ccc(Br)cc1)NC(=O)c1cccs1,6,11,11,0,0,38
C/C(=N\Nc1ncc(Cl)cc1Cl)c1ccccn1,.,45*,.,.,.,108*
COC(=O)c1ccc(N2C(=O)CC(N3CCC(O)(c4ccc(Br)cc4)CC3)C2=O)cc1 (stereo not given),22,4,40,27,14,100*
SMILES,NALP3 yeast inh,NALP1 inh,tim10-1 inh,TIM10 inh,tim23-1 inh,PfHsp90 yeast 2
OC(CNCCC1C=Nc2ccccc21)Cn1c2ccc(Cl)cc2c2cc(Cl)ccc21 (stereo not given),.,101*,.,.,.,105*
Cc1ccc2nsnc2c1S(=O)(=O)N1CCOCC1,5,34*,0,7,4,3
Cc1cc(O)c(C(C)C)cc1NC(=O)c1cccc(Cl)c1,4,-6,17,21,24,19
COCCCNCCOCCOc1c(OC)cccc1OC,7,24*,-5,-2,-11,-21
CCC(NC(=O)c1ccc2nc(Cc3ccc(OC)cc3)oc2c1)c1ccncc1 (stereo not given),10,17,-13,0,-2,-41
CC(=O)N1C(C(=O)O)CSC1c1ccc(C)cc1 (stereo not given),7,42*,-16,4,-16,20
Cc1cccc(COC(=O)CCCNC(=O)c2ccc(Cl)cc2)c1,35,.,-18,-27,13,93*
Cc1cccc(OCCCN2CCCCCC2)c1,13,8,2,3,-31,-47
CC(Sc1ccc(Cl)cc1)C(=O)NNC(=O)c1ccccc1O (stereo not given),7,16,23,17,36,-8
CCCc1cc(=O)[nH]c(SCC(=O)Nc2cccc(S(=O)(=O)N3CCCCC3)c2)n1,13,.,-10,6,-6,-34
COc1cc(N(C)C)ccc1C=c1c2ccccc2n2c1cc(-c1ccccc1)[n+]2C,.,.,.,.,.,104*
CC(Oc1cccc([N+](=O)[O-])c1)C(=O)NCCC1=CCCCC1 (stereo not given),16,.,7,0,22,-18
COc1ccccc1C(=O)NCCC(=O)NCCCSc1ccccc1,22,.,5,2,13,3
CCN(CC)CCN(Cc1cc2cc3c(cc2[nH]c1=O)OCCO3)C(=S)NCCCN(C)C,26,44*,-28,-18,-12,-26
CCCCS(=O)(=O)N1CCCC(C(=O)Nc2ccc3c(c2)CCC3)C1 (stereo not given),19,27*,0,6,-2,-2
COc1ccccc1CC(=O)O/N=C(\N)c1ccccn1,9,3,-5,2,-2,-13
COc1cccc(N2C(=O)c3ccncc3C2=O)c1,10,8,15,-18,-8,20
Cc1cc(N2CCC(C)CC2)nc(NCc2ccccc2)n1,8,69*,25,20,19,2
COC(=O)c1cc(=O)n(Cc2ccc(OC)c(OC)c2)c(=Nc2ccc(F)cc2)s1,29,40*,16,1,16,14
